Screening results as filed in PubChem.
Only some compounds are listed: those with a hit (about 2.6% of all), similar ones and a draw of the others.
B2AR arrestin ag: agonists recruiting beta-arrestin to human beta2-adrenergic receptor; Potency, µM (highest dose often 46.1 µM), usual class: activators; 44,000 tested, under 10 active; AID 1347077; HTLA Tango cells, beta-arrestin recruitment, luciferase luminescence, 18 h;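 note: potency is the fitted concentration of half-maximal effect; 0% = DMSO and full agonism = EC100 isoproterenol or metaproterenol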
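Tango cells (recombinant beta2-AR, beta-arrestin, tTA-driven luciferase), 1500/well in DMEM 1% FBS, treated 18 h at 37 °C with compounds up to 46 µM; luciferin mix added, luminescence read after 15 min; %activity curves fitted and curve-classed.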
GALC G270D act: enhancers of human galactocerebrosidase G270D mutant activity in cells | P54803 | 145M-Twi-hGALC-G270D cells (Twitcher mouse brain line with human GALC G270D), HMU-beta-Gal fluorescence, 48 h | Potency, µM (series often up to 57.5 µM), actives largely listed as activators | 45,000 compounds, 0.1% hits; note: potency is the fitted concentration of half-maximal effect; 0% is about no effect; nearly all actives have a fitted effect of over 65% in size
Target sequence (P54803 whole entry G286D): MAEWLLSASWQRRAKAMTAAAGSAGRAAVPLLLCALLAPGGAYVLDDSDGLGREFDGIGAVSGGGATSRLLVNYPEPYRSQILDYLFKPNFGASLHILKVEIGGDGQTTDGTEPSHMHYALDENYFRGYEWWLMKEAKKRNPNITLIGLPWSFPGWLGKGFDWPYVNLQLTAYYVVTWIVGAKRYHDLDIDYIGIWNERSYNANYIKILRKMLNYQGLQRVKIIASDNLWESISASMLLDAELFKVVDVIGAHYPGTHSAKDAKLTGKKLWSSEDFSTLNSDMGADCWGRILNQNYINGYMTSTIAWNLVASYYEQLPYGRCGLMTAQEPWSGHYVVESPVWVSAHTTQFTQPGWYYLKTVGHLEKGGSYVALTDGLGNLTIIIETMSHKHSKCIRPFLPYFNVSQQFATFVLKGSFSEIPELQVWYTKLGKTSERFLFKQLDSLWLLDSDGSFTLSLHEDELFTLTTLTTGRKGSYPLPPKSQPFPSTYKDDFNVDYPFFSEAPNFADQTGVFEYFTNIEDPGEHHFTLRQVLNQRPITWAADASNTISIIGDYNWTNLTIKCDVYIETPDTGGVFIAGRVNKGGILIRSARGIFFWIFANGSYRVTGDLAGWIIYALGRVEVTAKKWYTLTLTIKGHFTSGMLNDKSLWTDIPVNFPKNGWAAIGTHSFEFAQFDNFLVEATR
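Live 145M-Twi cells (Twitcher mouse brain-derived, GALC-null) stably expressing human GALC-G270D, with a wild-type GALC line, were compound-treated. Residual GALC activity was then read as fluorescence from 0.1 mM final HMU-β-gal at pH 5.2; higher signal means activation.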
TSG101-PTAP inh: inhibitors of HIV-1 PTAP binding to human TSG101, validation; Q99816; Fluorescence polarization, FITC-PTAP peptide/Tsg101, 20 min; Potency, µM (series often up to 115 µM), usual class: inhibitors; 44,000 tested, under 10 active; note: potency is the fitted concentration of half-maximal effect; 0% is about no effect
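The Tsg101 binding domain, at 10 uM final, is mixed with compound and a FITC peptide bearing the PTAP motif (50 nM final). After 20 min at r.t., polarization is measured; actives defined by CRC class, efficacy cut-off 60% inhibition.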
GALK inh: inhibits human galactokinase; recombinant GALK, Kinase-Glo ATP luminescence, 1 h; Potency, µM (top dose mostly 57.5 µM), inactives show at the highest dose activity, negative = inhibition, most hits filed as inhibitors; 44,000 tested, under 10 active; AID 1347072;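 note: plate controls were full GALK reaction for no effect and reaction lacking GALK for full effect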
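Compounds were pinned into ATP buffer, then GALK-galactose mix was added (final 5 nM enzyme, 35 uM ATP, 100 uM galactose, pH 8.0). After 1 h at room temperature, Kinase-Glo Plus was added and luminescence read.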
DRV1 agonist: GPR32 (DRV1) agonism, beta-arrestin recruitment; activation, % at 76.9 µM; 48,000 compounds, 2.5% hits; AID 1346428; O75388; CHO-K1 GPR32 beta-arrestin PathHunter luminescence, 90 min; zero percent set by DMSO-only wells;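 active = activation of at least 60% and not above a set upper limit, about 1 call in 100 departs from these limits; inconclusive = activation of 40% to 60%, or above that upper limit; inactive = activation under 40%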; note: 0% is about no effect
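PathHunter beta-arrestin recruitment in CHO-K1 cells stably expressing ProLink-tagged GPR32. Cells were exposed to compound for 90 min at 37 C, then chemiluminescence was read after 1 h detection at ambient temperature; DMSO served as basal control.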
Active calls of the source: *. Unless noted, calls come from the whole dose curve; as a rule, active = well fitted curve in the direction sought with a large enough effect; inconclusive = small, poorly fitted or top-dose-only effect, or another doubt; inactive = no such curve, though single readings can be large; an effect the other way counts as inactive or inconclusive.

How did Cc1cccc(Cn2nnc(C(=O)Nc3cc(C)ccc3C)c2N)c1 do in these assays?
B2AR arrestin ag: inactive; GALC G270D act: inactive; TSG101-PTAP inh: inactive; GALK inh: 18%; DRV1 agonist: 16

How did CCOC(=O)CSc1nc2ccc(NC(=O)c3ccccc3)cc2s1 do in these assays?
B2AR arrestin ag: inactive; GALC G270D act: inactive; TSG101-PTAP inh: inactive; GALK inh: -6%; DRV1 agonist: 82*

Results for COc1ccc(NC(=O)CSc2ccc(-c3cccs3)nn2)cc1 ?
B2AR arrestin ag: inactive; GALC G270D act: inactive; TSG101-PTAP inh: inactive; GALK inh: -1%; DRV1 agonist: 112*

How did CCOc1ccccc1NC(=O)Nc1cc(C(=O)NCc2ccc(C)cc2)ccc1N1CCCC1 do in these assays?
B2AR arrestin ag: inactive; GALC G270D act: inactive; TSG101-PTAP inh: inactive; GALK inh: 0%; DRV1 agonist: -18

How did COc1ccccc1N1CCN(C(=O)c2oc3ccccc3c2N)CC1 do in these assays?
B2AR arrestin ag: inactive; TSG101-PTAP inh: inactive; GALK inh: -4%; DRV1 agonist: 71*

What do the screens show for `OC1(c2ccccc2)CCNCC1`?
GALC G270D act: inactive; DRV1 agonist: -26

How did CCOc1ccc(C(=O)Nc2ccc3nc(SCc4ccccc4)sc3c2)cc1 do in these assays?
B2AR arrestin ag: inactive; GALC G270D act: inactive; TSG101-PTAP inh: inactive; GALK inh: 6%; DRV1 agonist: 63*

Results for Cc1c(Cl)cccc1Nc1nn2c(=O)c3ccc(C(=O)NCCc4ccccc4)cc3nc2s1 ?
B2AR arrestin ag: inactive; GALC G270D act: inactive; TSG101-PTAP inh: inactive; GALK inh: 0%; DRV1 agonist: 4

What do the screens show for `Cc1ccc(/C=N/n2c(-c3ccccc3)csc2=S)cc1`?
GALC G270D act: inactive; DRV1 agonist: -43

How did CCOc1ccccc1CC1C(=O)Nc2ccc(Br)cc21 (stereo unspecified) do in these assays?
B2AR arrestin ag: inactive; GALC G270D act: inactive; TSG101-PTAP inh: inactive; GALK inh: -7%; DRV1 agonist: 73*

How did COc1ccc(CC(=O)NCCc2sc(-c3ccc(Cl)cc3)nc2C)cc1OC do in these assays?
B2AR arrestin ag: inactive; GALC G270D act: inactive; TSG101-PTAP inh: inactive; GALK inh: -2%; DRV1 agonist: 92*

What do the screens show for `COc1ccc(CCNC(=O)CSc2cn(CCNC(=O)c3ccccc3F)c3ccccc23)cc1OC`?
B2AR arrestin ag: inactive; GALC G270D act: inactive; TSG101-PTAP inh: inactive; GALK inh: 8%; DRV1 agonist: 80*

Results for O=C(CN1CCN(Cc2ccccc2Cl)C1=O)NCCc1ccc(Cl)cc1 ?
B2AR arrestin ag: inactive; GALC G270D act: inactive; TSG101-PTAP inh: inactive; GALK inh: 3%; DRV1 agonist: 71*

What do the screens show for `O=C(Nc1ccccc1)c1ccc(Cl)c(S(=O)(=O)Nc2ccccc2)c1`?
B2AR arrestin ag: inactive; GALC G270D act: inactive; TSG101-PTAP inh: inactive; GALK inh: 8%; DRV1 agonist: 91*

How did Cc1ccc(C(C)C)c(O)c1 do in these assays?
GALC G270D act: inactive; DRV1 agonist: 0

What do the screens show for `COc1ccccc1NC(=O)CSc1ncc(CO)n1Cc1ccc(F)cc1`?
B2AR arrestin ag: inactive; GALC G270D act: inactive; TSG101-PTAP inh: inactive; GALK inh: 0%; DRV1 agonist: 65*

How did CCOC(=O)c1c(C)[nH]c(C)c1S(=O)(=O)N(C)CC(=O)NCc1cccc(Br)c1 do in these assays?
B2AR arrestin ag: inactive; GALC G270D act: inactive; TSG101-PTAP inh: inactive; GALK inh: -3%; DRV1 agonist: 101*

How did COc1ccc(NC(=O)C2CCCN(S(=O)(=O)c3cccs3)C2)cc1 (stereo unspecified) do in these assays?
B2AR arrestin ag: inactive; GALC G270D act: inactive; TSG101-PTAP inh: inactive; GALK inh: -12%; DRV1 agonist: 8

Results for COc1cc(C2c3c(-c4ccccc4O)n[nH]c3C(=O)N2Cc2ccco2)ccc1OCC(C)C (stereo unspecified) ?
B2AR arrestin ag: inactive; GALC G270D act: inactive; TSG101-PTAP inh: inactive; GALK inh: -4%; DRV1 agonist: 12

Results for CC(C)CCNS(=O)(=O)c1ccc(N2CCCCS2(=O)=O)cc1 ?
B2AR arrestin ag: inactive; GALC G270D act: inactive; TSG101-PTAP inh: inactive; GALK inh: -1%; DRV1 agonist: 10

How did CCOc1ccc(CC(=O)NCCc2csc(-c3ccc(Cl)cc3)n2)cc1 do in these assays?
B2AR arrestin ag: inactive; GALC G270D act: inactive; TSG101-PTAP inh: inactive; GALK inh: -2%; DRV1 agonist: 88*

What do the screens show for `COc1ccc(NS(=O)(=O)c2ccc(NS(=O)(=O)c3ccc4c(c3)OCCO4)cc2)cc1`?
B2AR arrestin ag: inactive; GALC G270D act: inactive; TSG101-PTAP inh: inactive; GALK inh: 0%; DRV1 agonist: 68*

Results for Cc1cccc(N(C)c2nc3ccc(C)cc3n3cnnc23)c1 ?
B2AR arrestin ag: inactive; GALC G270D act: inactive; TSG101-PTAP inh: inactive; GALK inh: 6%; DRV1 agonist: 66*

What do the screens show for `Cc1ccc2nc(N3CCN(c4cccc(C(F)(F)F)c4)CC3)c3nnnn3c2c1`?
B2AR arrestin ag: inactive; TSG101-PTAP inh: inactive; GALK inh: 3%; DRV1 agonist: 1

How did Cc1ccc2nc(-c3ccc(NC(=O)C(F)(F)F)cc3)sc2c1 do in these assays?
B2AR arrestin ag: inactive; GALC G270D act: 14µM*; TSG101-PTAP inh: inactive; GALK inh: 1%; DRV1 agonist: -7

How did Cc1ccc(-c2nc3nc(C)cc(Nc4ccccc4O)n3n2)cc1 do in these assays?
B2AR arrestin ag: inactive; GALC G270D act: inactive; TSG101-PTAP inh: inactive; GALK inh: 0%; DRV1 agonist: 72*

What do the screens show for `CCc1ccc(-n2nnc(-c3nsc(NC(=O)c4ccccc4Cl)n3)c2C)cc1`?
B2AR arrestin ag: inactive; GALC G270D act: inactive; TSG101-PTAP inh: inactive; GALK inh: -2%; DRV1 agonist: 105*

What do the screens show for `CC1=Nc2cc(C(=O)NCCc3ccc(Cl)cc3)ccc2Sc2c(C)ccc(C)c21`?
B2AR arrestin ag: inactive; GALC G270D act: inactive; TSG101-PTAP inh: inactive; GALK inh: 0%; DRV1 agonist: -15

How did CCN(C(=O)c1ccc2c(c1)N(Cc1cccc(Cl)c1)C(=O)c1ccccc1S2=O)c1ccccc1 (stereo unspecified) do in these assays?
B2AR arrestin ag: inactive; GALC G270D act: inactive; TSG101-PTAP inh: inactive; GALK inh: 2%; DRV1 agonist: -29
